# From PubChem
# Rows were chosen to be rich in hits. Some 2.9% of all compounds tested hit in one or more screens of this group.
# MmCpn inh: blocks the Methanococcus maripaludis chaperonin Mm-Cpn. 0.031% of 330,000 active. AID 504842. Potency, µM (highest dose often 76.9 µM), without a hit: top-dose activity, negative = inhibition, most hits filed as inhibitors. purified Mm-Cpn ATPase, ADP Transcreener TR-FRET; active = well fitted inhibition curve with a large enough effect; inconclusive = small, poorly fitted or top-dose-only effect; also: potency is read from the fitted curve at half-maximal effect; % is scaled to controls: 0 for no effect and ±100 for the full control effect; nearly all actives have a fitted effect of over 80% in size
#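 Compound-treated chaperonin, 25 nM final, turns over 10 uM ATP at 37°C for 30 min following a 10 min preincubation; ADP generated competes with ADP-d2 for Eu-cryptate antibody, lowering FRET.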
# Rango dissoc inh: inhibition of RanGTP-driven Rango-importin beta dissociation; 0.071% of 340,000 active; Biochemical FRET Rango-importin beta, RanGTP-induced dissociation; Potency, µM (doses to about 46.1 µM), without a hit: at the highest dose activity change, negative = inhibition; AID 540253; also: potency is read from the fitted curve at half-maximal effect; % of control where 0% means no effect; nearly all actives have a fitted effect of over 45% in size
#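 FRET read at 45 min, room temperature: inhibitors block the CFP/YFP signal rise when RanGTP (0.6 uM Ran, 2 mM GTP, 0.2 uM RCC1) frees Rango (0.1 uM) from importin beta (0.25 uM). Pre-read after 5 min compound exposure flags interference.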
# D3 ag: agonists of human D3 dopamine receptor. max activation, %. 0.58% of 410,000 active. P35462. AID 652048. D3R DiscoveRx beta-arrestin cells, luminescence, 90 min; in the data active = max activation above about 30%; also: 0% is about no effect
# Target sequence (P35462 whole entry, looked up): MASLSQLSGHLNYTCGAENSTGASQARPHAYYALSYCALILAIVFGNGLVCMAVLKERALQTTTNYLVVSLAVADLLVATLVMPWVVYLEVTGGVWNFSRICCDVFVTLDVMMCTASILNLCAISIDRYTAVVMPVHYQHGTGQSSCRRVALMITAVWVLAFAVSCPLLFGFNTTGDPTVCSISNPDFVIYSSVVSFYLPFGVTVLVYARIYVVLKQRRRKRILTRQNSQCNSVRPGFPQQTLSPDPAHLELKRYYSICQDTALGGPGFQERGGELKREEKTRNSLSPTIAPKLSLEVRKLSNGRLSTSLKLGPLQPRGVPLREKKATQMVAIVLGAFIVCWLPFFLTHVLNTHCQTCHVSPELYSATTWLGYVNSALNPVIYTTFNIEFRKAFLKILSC
#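 Agonist mode: compounds and dopamine controls were applied to plated cells for 90 min at 37 degrees C after an overnight attachment at 1500 cells/well. Luminescent read-out followed 30 - 60 minutes at room temperature with DiscoveRx detection reagent.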
# PTAP TSG101 blk: blocks PTAP/TSG101 interaction to inhibit HIV-1 budding. Q99816. Fluorescence polarization, FITC-PTAP peptide / Tsg101 binding. Potency, µM (series often up to 115 µM), without a hit: at the highest dose activity change, negative = inhibition, most hits filed as inhibitors. 340,000 tested, under 10 active. AID 493005; active = well fitted inhibition curve with a large enough effect in the main read-out, with a control signal flat, not every such curve was filed as active; inconclusive = small, poorly fitted or top-dose-only effect, or effect the other way, or a change in a side signal; inactive = no such curve, though single readings can be large or run the other way; also: potency is read from the fitted curve at half-maximal effect; % of control where 0% means no effect
# Target sequence (Q99816 whole entry, looked up): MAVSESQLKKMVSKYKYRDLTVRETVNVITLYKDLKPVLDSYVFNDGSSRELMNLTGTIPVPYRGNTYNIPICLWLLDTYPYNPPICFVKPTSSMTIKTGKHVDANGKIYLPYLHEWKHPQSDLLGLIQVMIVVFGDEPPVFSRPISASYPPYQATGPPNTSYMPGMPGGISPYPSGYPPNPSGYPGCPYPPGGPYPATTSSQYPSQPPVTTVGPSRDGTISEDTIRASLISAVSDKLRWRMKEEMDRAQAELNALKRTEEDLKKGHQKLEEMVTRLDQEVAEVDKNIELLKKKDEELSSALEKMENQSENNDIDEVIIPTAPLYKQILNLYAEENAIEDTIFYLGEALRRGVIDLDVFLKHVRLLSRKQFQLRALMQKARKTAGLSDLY
#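 FP read-out: FITC-PTAP peptide, 50 nM final, binding Tsg101 binding domain, 10 uM final; 20 min, r.t.; 10 mM HEPES pH 7.5, 0.15 M NaCl, 0.01% Tween 20, 3 mM EDTA, 0.1 mM TCEP.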
# DRD3 antagonist: blocks the human D3 dopamine receptor. P35462. D3R cells, DiscoveRx beta-arrestin luminescence, antagonist mode; hits give low values. max response, negative = inhibition, %. 2.5% of 360,000 active. AID 652054; in the data active = max response below about -50%; inconclusive = no clear call, values can overlap the other calls; also: % is scaled to controls: 0 for no effect and ±100 for the full control effect
#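 Cells plated overnight at 1500 cells/well, then exposed to library compounds with dopamine controls for 90 minutes at 37 degrees C. DiscoveRx reagent added for 30–60 minutes at room temperature; luminescence read, quantitative HTS format.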
# Rango-impB inh: Rango-importin beta binding inhibition; Q14974; Rango CFP/YFP FRET sensor + importin beta, 45 min; Potency, µM (titrated, usually from 92.2 µM), inactives show top-dose inhibition of complex formation; 0.031% of 340,000 active;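 also: potency is read from the fitted curve at half-maximal effect; 0% = DMSO wells and 100% = buffer wells lacking importin beta; nearly all actives have a fitted effect of over 15% in size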
#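 FRET biosensor (snurportin 1 IBB flanked by EYFP and cerulean), 50 nM, with compound 5 min, then 0.125 microM importin beta in PBS, 1 mM DTT, 0.02% Tween-20, 0.1% BSA. CFP/YFP ratio read after 45 min at room temperature; pre-read flags interference.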
# The depositor's hits bear a star; ? = inconclusive; / = no result given. Unless noted, calls follow the shape of the full dose curve.
SMILES,MmCpn inh,Rango dissoc inh,D3 ag,PTAP TSG101 blk,DRD3 antagonist,Rango-impB inh
CCOc1ccccc1C(=O)N(Cc1ccc(N(C)C)cc1)Cc1ccco1,/,/,-8.4,/,/,/
COc1ccc(NC(=O)CN2CCN(CC(=O)Nc3ccccc3OC)CC2)c(OC)c1,1.1%,0.4%,4.1,-4.2%,3.0,0.5%
Cc1ccc(C(C)C)c(OCCCN2CCc3ccccc3C2)c1,1.3%,-12.4%,-20.3,-4.5%,-84.8*,-1.7%
Cc1nc(-c2nc(-c3c(C(=O)NN)noc3C)cs2)cs1,-1.0%,-1.8%,3.4,-4.2%,1.0,-0.8%
CCOc1ccccc1NC(=O)c1cn(C2CCCC2)c(=O)c2c1c1ccccc1n2C,/,/,5.6,/,/,/
Cc1ccc(C)c(N2CCN(C(=O)c3ccc4c(=O)n(CCc5ccccc5)c(=O)[nH]c4c3)CC2)c1,/,/,3.0,/,/,/
O=c1cc(N2CCN(c3ccc(F)cc3)CC2)[nH]c(=O)n1-c1cccc(Br)c1,/,/,0.6,/,/,/
CSc1cccc(CN2CCN(CCc3ccccc3)C(CCO)C2)c1 (stereo unspecified),-2.3%,41.8%,-24.8,0.2%,-114.4*,-0.7%
COc1ccccc1NC(=O)c1nc(S(=O)(=O)Cc2ccccc2)ncc1Cl,0.3%,-19.7%,-32.3,2.6%,-88.8*,?
CCOc1cc(NS(=O)(=O)c2ccccc2)c(OCC)cc1NC(=O)c1ccco1,0.9%,-27.9%,0.0,1.1%,-51.3*,?
CCOC(=O)c1[nH]c2ccc(OC)cc2c1NC(=O)C(C)N1CCC2(CC1)OCCO2 (stereo unspecified),-9.7%,/,/,/,/,/
O=C(CN1CCN(c2ccccn2)CC1)Nc1cc(C(F)(F)F)ccc1Cl,-2.8%,-3.4%,5.8,-7.4%,0.0,5.4%
COC(=O)c1ccc(N/N=C/c2cc([N+](=O)[O-])cc(OC)c2O)cc1,-0.6%,-0.1%,-12.5,-0.7%,-10.2,1.4%
COc1ccc(Nc2c(-c3ccc(C)o3)nc3ccc(Cl)cn23)cc1,/,/,7.9,/,/,/
CCS(=O)(=O)c1ncc(N(Cc2ccccc2)Cc2ccco2)c(C(=O)Nc2ccc(C)c(C)c2)n1,/,/,0.6,/,/,/
CCC(CC)C(=O)N1CCc2cc(OC)c(OC)cc2C1COc1ccc2c(C)cc(=O)oc2c1 (stereo unspecified),/,/,6.1,/,/,/
Cc1ccccc1CSc1nc(-c2cccc(F)c2)nc2c1Cc1c(CO)cnc(C)c1O2,/,/,-0.4,/,/,/
COc1ccc(NC(=O)Cn2c(SCc3ccc(C)cc3)nc3cccnc32)c(OC)c1,/,/,38.8*,/,/,/
O=C(Nc1ccccc1)NC(Cc1ccc(O)cc1)C(=O)O (stereo unspecified),1.1%,4.0%,21.9,-7.1%,-65.3*,0.0%
Cc1c(Cl)cccc1NC(=O)CCCCCN1C(=O)CCC1=O,-0.1%,12.8%,-4.9,-1.9%,-4.8,?
CCCS(=O)(=O)Nc1cc(-c2cn3cccc(C)c3n2)ccc1C,/,/,-14.4,/,/,/
COc1ccccc1N1CCN(CC(C)N(C(=O)C2CCCCC2)c2ccccn2)CC1 (stereo unspecified),0.5%,8.1%,-35.9,-0.5%,-70.0*,-2.3%
Nc1nonc1C(=O)NCCNCc1ccccc1,-0.7%,12.6%,-13.2,-4.8%,-0.3,1.1%
C=C1[C@@H](O)[C@H](CC(C)C)N(Cc2ccccc2Br)S1(=O)=O,/,8.1%,-20.9,1.5%,-6.5,-1.4%
COc1ccc(S(=O)(=O)Cc2ccc(C(=O)NCCCN3CCc4ccccc4C3)o2)cc1,0.5%,0.3%,-15.8,-1.2%,-91.6*,2.2%
SMILES,MmCpn inh,Rango dissoc inh,D3 ag,PTAP TSG101 blk,DRD3 antagonist,Rango-impB inh
CCOc1ccc(/C=C/C(=O)N(CC)CC(=O)Nc2ccc3c(c2)OCCO3)cc1OCC,6.1%,0.2%,-18.1,/,-56.6*,-2.6%
CC1=NN(c2nc(C)cc(C)n2)C(=O)C1CCC(C)C (stereo unspecified),-1.5%,-4.4%,-3.4,0.0%,-60.0*,2.7%
O=C(NCc1ccc(F)cc1)c1cc(C2CCCCN2S(=O)(=O)c2ccccc2)on1 (stereo unspecified),/,/,8.5,/,11.1,/
Cc1cccc(OCCSc2nc3ccccc3n2CC(=O)N2CCOCC2)c1C,/,/,7.7,/,/,/
Cc1cccc(NS(=O)(=O)c2ccc3c(c2)CCN3C(=O)C2CCC2)c1,/,/,3.1,/,/,/
O=C(COc1ccc(Br)cc1)NNC(=S)NCc1ccccc1,0.6%,-2.7%,-10.9,-5.2%,-67.6*,3.1%
c1ccc(CN2CCC(Nc3nc(-c4ccccc4)nc4ccccc34)CC2)cc1,-6.4%,-27.8%,-10.8,-2.0%,-1.7,2.4%
c1ccc(-c2nnc(CN3CCN(c4ccccn4)CC3)o2)cc1,/,/,97.8*,/,/,/
O=C1C=CC(=O)N1Cc1ccncc1,/,-15.8%,9.1,-6.0%,-7.6,?
CCN1C(=O)[C@@H]2[C@@H](c3ccc(-c4ccc(F)cc4)c(OC)c3)N3CCCC[C@@]3(C(=O)OC)[C@@H]2C1=O,-2.0%,4.5%,32.8*,8.2%,38.0,?
O=C1/C(=C/c2ccncc2)CCC/C1=C\c1ccncc1,-1.4%,0.6%,-11.9,3.0%,-60.5*,0.7%
CCc1ccc(NC(=O)C/C(C)=N/NC(=O)COc2ccccc2C)cc1,1.5%,8.7%,-14.3,-6.0%,-27.3,-2.5%
COc1ccc(-n2nnnc2C(c2cc3ccccc3o2)N2CCN(C/C=C/c3ccccc3)CC2)cc1 (stereo unspecified),/,/,-20.1,/,-97.5*,/
COCCNC(=O)CN1C(=O)c2cccnc2Sc2ccccc21,/,/,0.5,/,/,/
CCOC(=O)c1c(C)n(C)c2ccc(OCC(O)CN3CCC(C)CC3)cc12 (stereo unspecified),0.5%,11.8%,-20.7,2.2%,-102.4*,0.3%
COc1ccc(NC(=S)c2ccncc2)cc1,0.7%,-0.6%,-9.7,0.8%,-9.2,-0.4%
COc1ccc(/C=C/C(=O)NC(=S)Nc2ccc(S(=O)(=O)Nc3nccnc3OC)cc2)cc1,-0.9%,-9.3%,-8.7,1.7%,-62.1*,1.2%
Cc1cccc(C)c1NC(=O)N1CCC(c2nc3ccccc3o2)CC1,2.6%,-10.4%,1.4,/,-74.9*,-1.6%
COc1ccc(CCCNC(=O)C2(C)Cc3c(-c4ccc(NC(C)=O)cc4)ccnc3O2)cc1 (stereo unspecified),/,/,-18.6,/,-62.3*,/
COc1ccccc1C(=O)N1CCN=C1SC,2.2%,1.8%,1.7,-0.7%,-10.9,0.3%
COc1cccc(/C=C/c2ccc3cccc(O)c3n2)c1,-1.7%,1.5%,-21.2,-0.7%,-56.0*,-3.7%
O=C(NCc1ccccc1F)c1cc2ccccn2n1,/,/,-18.6,/,/,/
